Assay results as given in PMC12136788.
Where a chain is given by its changes, count along the chain named. Over roughly 5,800 sequences, “enrichment r” has its median near 0.54; the highest 2% begin near 16. Only a selection was taken, and the highest values are over-represented in it overall.

B1: ENSG00000136451:be:win_2701|3pUTR|ENSG00000136451|bound_else_gene|NA|bound_elsewhere_windowed (ssRNA)
RNA: GGGAGUUCUACAGUCCGACGAUCUGUAAAUAUGGACAUCACUUUUUUUUUCUUUGAGAAAACACUUGUAUCAGCUUUGUGGUGUUUUCAGGGAGACAGCUGUCUGCAUUCCCUGUAGAAACCCAGCAAUGAUUAUGCACGUUGCAACAGAGGAUUGAGCAUCA
B2: chr8:73046310:73046411:+|3pUTR|ENSG00000147601|msi1|total|mutant (ssRNA)
RNA: GGGAGUUCUACAGUCCGACGAUCUUGUAUUCUUUAAGAACCUUAUUUUGAUAAAAUGUAAAUUUGUUGAACCCUGCCACAUUCCGUAUCCCCACCCCCAAAUCCUGUUCCAAUGAAAAAAUUAAAACCUGAUACGAAAAAAAACAACAGAGGAUUGAGCAUCA
B3: chr4:70820284:70820384:-|3pUTR|ENSG00000132463|msi1_unk|FALSE|overlapping (ssRNA)
RNA: GGGAGUUCUACAGUCCGACGAUCUGAACUGGUAUGGUUUGGCAGAAUAGUUUUAAAUUUUGCUGUAUUUGAUUACUUAGAGAUAGGAAUUUUUAAAAAUCAAAACAAAAAAUACCACAGCUUAGUGUAAAUGACAAUUUGGCGCAACAGAGGAUUGAGCAUCA
B4: chr8:25429562:25429664:-|3pUTR|ENSG00000104756|unk|total|mutant (ssRNA)
RNA: GGGAGUUCUACAGUCCGACGAUCAGAAAAGCACUCAUUUAACCGAUGCCGGGAAACCCGAUAUUGCUGCCUUUUGAAUGGGGCCGGGGGGUUUACCUGGUUUUAUGACCAGGCACCGUAUCUAUUAUAUUUGCUUUUAAACCGCAACAGAGGAUUGAGCAUCA
B5: ENSG00000152661:stop:overlap|stop_codon|ENSG00000152661|stop_codon|NA|stop_codon (ssRNA)
RNA: GGGAGUUCUACAGUCCGACGAUCCUUCAAGCAGAGCCAGCAGUCGUGCCAGCAGCAGACCUCGGCCUGAUGACCUGGAGAUCUAGAUACAGGCUUGAAAGCAUCAAGAUUCCACUCAAUUGUGGAGAAGAAAAAAGGUGCUGUCAACAGAGGAUUGAGCAUCA
B6: chr5:116443554:116446612:-|three_prime_utr|ENSG00000092421|control|control|control (ssRNA)
RNA: GGGAGUUCUACAGUCCGACGAUCCCGCCAGUGUUACAGCUUUCUGUUGCAGCAGAUAAAUGCCAUGUUGGGCAACUAUGUCAUAGAUUUCUGCUCCUCCUCUCUUUUAAUGAAAUAACGUGACCGUUAACGCAAGUAACUCUUCAACAGAGGAUUGAGCAUCA
B7: chr12:50748518:50748596:+|3pUTR|ENSG00000066084|msi1_unk|FALSE|overlapping (ssRNA)
RNA: GGGAGUUCUACAGUCCGACGAUCUCAAAUUCAAACUACAGUACUGUGUAAUUAUGUAUAAAGUUUUUUUAUUUAUUUGAAGUUAGACUAGAUAUACGUUUUUAAAUUUAACAUCUGGCUGGACAGUGUUCUAUUAACUCAUUGCAACAGAGGAUUGAGCAUCA
B8: chr8:140515610:140515764:+|3pUTR|ENSG00000104472|unk|FALSE|unique (ssRNA)
RNA: GGGAGUUCUACAGUCCGACGAUCUUUUGGAAUCAGUUCUUAUAAACAGCUCGAUUCAGUUUUAGCUAAAUUUAUAGUUUAGGUAGUAUGUUACAUUUGAAUUUUUGUCUUAAGAAAAGUUGACUGUUCAGAUAUUUUUCUACUCAACAGAGGAUUGAGCAUCA
B9: chr18:9400975:9401076:+|3pUTR|ENSG00000128791|msi1|FALSE|unique (ssRNA)
RNA: GGGAGUUCUACAGUCCGACGAUCUAUAAAAAUAGAUAAUGCUCUUGGACACAUUUUGUAUUAUUCAUGAUCUGAAUAGUAGUUAGUUAAAAGAUCAUUUGUAAUAUUAUGAUCAACUGUUAUAAAUUAAGGUCUUAAUACCUUCAACAGAGGAUUGAGCAUCA
B10: chr5:159157431:159157536:-|3pUTR|ENSG00000145860|unk|FALSE|bound_elsewhere (ssRNA)
RNA: GGGAGUUCUACAGUCCGACGAUCCAAAAAGUGUUUUUCAGACCUCGGUAUUCCUAAUGUGGGAUGUGACUUUAUUUUAUUUUUAGUAGCAAAUUUGGAUGUAGACUGACAGACAUAGCUGAAUGUCUUAAUAAAUUUAAAUUUCAACAGAGGAUUGAGCAUCA
B11: chr4:42087128:42087229:+|3pUTR|ENSG00000014824|msi1|FALSE|unique (ssRNA)
RNA: GGGAGUUCUACAGUCCGACGAUCAUUUUGUAUAAUAUAGUUCAUACUGUGUCUGUGAGUUUCUUCAGUUACAAAUGGGCAUUUAGUAUAGUUAUAUUGACUAUAACAUGUAAGUAAAUAGCUUUCUACUGACCCUAAGUUAUCCAACAGAGGAUUGAGCAUCA
B12: chr20:59325757:59325866:+|3pUTR|ENSG00000124205|unk|FALSE|unique (ssRNA)
RNA: GGGAGUUCUACAGUCCGACGAUCUUAUGUGGAUCUGUUCAAAGUAGUCACUGUAUAUACGUAUAGAGAGGUAGAUAGGUAGGUAGAUUUUAAAUUGCAUUCUGAAUACAAACUCAUACUCCUUAGAGCUUGAAUUACAUUUUUCAACAGAGGAUUGAGCAUCA
B13: chr5:159157431:159157536:-|3pUTR|ENSG00000145860|unk|total|mutant (ssRNA)
RNA: B10 RNA with U83C, A84C, U86C, A87C, U101C, A102C, U115C, A116C
B14: ENSG00000124766:be:win_3651|3pUTR|ENSG00000124766|bound_else_gene|NA|bound_elsewhere_windowed (ssRNA)
RNA: GGGAGUUCUACAGUCCGACGAUCUCGCUAAAUAUAAUUGUUUUAGUCUUAUGGCAUGAUGAUAGCAUAUGUGUUCAGGUUUAUAGCUGUUGUGUUUAAAAAUUGAAAAAAGUGGAAAACAUCUUUGUACAUUUAAGUCUGUAUCAACAGAGGAUUGAGCAUCA
B15: chr8:140515610:140515764:+|3pUTR|ENSG00000104472|unk|total|mutant (ssRNA)
RNA: B8 RNA with U62C, A63C, U74C, A75C, U79C, A80C, U83C, A84C
B16: chr9:74692981:74693082:+|3pUTR|ENSG00000198963|unk|FALSE|unique (ssRNA)
RNA: GGGAGUUCUACAGUCCGACGAUCUUUUAUAUUACUUUAGAAUGUAAUAGGUUUUUGUCCUUAUUUUAUGUCCUGUAAAUUAUUAGUUCAAUACUGUUAGCAUUCCCGGAUAAUGCACACAUGAUUUCUGAAUGUUUUCUGUAACAACAGAGGAUUGAGCAUCA
B17: chr18:9400975:9401076:+|3pUTR|ENSG00000128791|msi1|total|mutant (ssRNA)
RNA: B9 RNA with U32C, A33C, U76C, A77C, U79C, A80C, U83C, A84C
B18: chr20:59325757:59325866:+|3pUTR|ENSG00000124205|unk|total|mutant (ssRNA)
RNA: GGGAGUUCUACAGUCCGACGAUCUUAUGUGGAUCUGUUCAAAGCCGUCACUGUAUAUACGUACCGAGAGGCCGACCGGCCGGCCGAUUUUAAAUUGCAUUCUGAAUACAAACUCAUACUCCUCCGAGCUUGAAUUACAUUUUUCAACAGAGGAUUGAGCAUCA
B19: chr5:14398947:14399058:+|CDS|ENSG00000038382|unk|total|mutant (ssRNA)
RNA: GGGAGUUCUACAGUCCGACGAUCCCCAAAAACCUUAAUUCGAAAGGGUCGAGAACGGCAUCUCUUCCUUUUUGAAAUGUCCUCCGUAUUCCGUAAAGAAGUGAAAGAUUCCAGUGGGAGAAGCAAGUACCUUUAUAAAAGCAACAACAGAGGAUUGAGCAUCA
B20: chr1:206903316:206905147:-|three_prime_utr|ENSG00000162894|control|control|control (ssRNA)
RNA: GGGAGUUCUACAGUCCGACGAUCUCUGUGCCCUGAGCAUGGCUCUGCCCCCAGGUCGUCUUGCACACCUUGGCAGCCCCCUGUAGUUGACAGGUAAGCUGUAGGCAUGUAGAGCAAUUGUCCCAAUGCCACUUGCUUCCUUUCCAACAGAGGAUUGAGCAUCA
B21: chr3:31657911:31664018:-|three_prime_utr|ENSG00000144645|control|control|control (ssRNA)
RNA: GGGAGUUCUACAGUCCGACGAUCGGGUUUUUCUUGCUGAGCCCCCAAGACUGGAUAAAUACCAGGCAGGGGAAGGGAUGGACUAGGGCAGCUCGGUUCUGACUCCAGCUUUGGACAAGGCUUCAGGACAGGUUUUCUGCCACACAACAGAGGAUUGAGCAUCA
B22: chr2:190659421:190659522:+|CDS|ENSG00000138386|unk|FALSE|unique (ssRNA)
RNA: GGGAGUUCUACAGUCCGACGAUCAGAGACUGGGUCACAAACCCUGGGCUUUUCAAUCAGCCACUGACUUCCCUUCCUGUCAGUAGCAUACCCAUCUAUAAAUUACCAGAGGGAUCACCAACAUGGCUGGGAAUAUCCUGCAGUCAACAGAGGAUUGAGCAUCA

These binders were tested against MSI1 full-length (mouse, UniProt Q61474 1-362) (assay: nsRBNS (natural sequence RNA bind-n-seq); RBNS binding buffer (assumed for nsRBNS): 25 mM Tris pH 7.5, 150 mM KCl, 3 mM MgCl2, 0.01% Triton X-100, 500 ug/ml BSA, 20 U/ml SUPERase-In, 4 C; UNK is unkempt and MSI1 is Musashi-1; names of the RNAs are library labels; protein concentration not given here; high values mean tight binding).
Sequence of MSI1 full-length (Q61474 whole entry): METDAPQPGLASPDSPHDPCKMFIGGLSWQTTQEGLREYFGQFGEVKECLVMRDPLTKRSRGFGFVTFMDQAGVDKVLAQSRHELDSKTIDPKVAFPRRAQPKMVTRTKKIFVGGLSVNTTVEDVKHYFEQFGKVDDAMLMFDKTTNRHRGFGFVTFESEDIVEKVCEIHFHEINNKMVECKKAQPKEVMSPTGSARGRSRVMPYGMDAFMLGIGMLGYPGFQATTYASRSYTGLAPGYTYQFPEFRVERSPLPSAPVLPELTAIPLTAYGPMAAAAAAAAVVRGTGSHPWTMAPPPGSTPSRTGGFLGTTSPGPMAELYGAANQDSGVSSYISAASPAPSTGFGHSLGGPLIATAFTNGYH
B1 gave a binding signal of 0.266 enrichment R.
In the case of B2, the binding signal is reported as 2.83 enrichment R.
Binder B3 has a binding signal of 4.91 enrichment R.
B4 gave a binding signal of 0.472 enrichment R.
B5 showed a binding signal of 0.49 enrichment R.
In the case of B6, the binding signal is reported as 0.417 enrichment R.
B7 gave a binding signal of 5.2 enrichment R.
In the case of B8, the binding signal is reported as 69.1 enrichment R.
B9 gave a binding signal of 24 enrichment R.
B10 was tested, and the binding signal was 23.3 enrichment R.
With B11 the binding signal was 2.94 enrichment R.
In the case of B12, the binding signal is reported as 20.2 enrichment R.
For B13, the binding signal was 0.361 enrichment R.
B14 showed a binding signal of 2.43 enrichment R.
B15 showed a binding signal of 0.336 enrichment R.
For B16, the binding signal was 2.02 enrichment R.
For B17, the binding signal was 0.599 enrichment R.
For B18, the binding signal was 0.342 enrichment R.
B19 showed a binding signal of 0.383 enrichment R.
In the case of B20, the binding signal is reported as 0.397 enrichment R.
For B21, the binding signal was 0.515 enrichment R.
B22 showed a binding signal of 0.584 enrichment R.
